Cycloheximide cs: counter-screen hit for Shiga toxin inhibitors, cycloheximide; cell reporter, cycloheximide protein synthesis inhibition counterscreen; max response, %; actives 12% (n = 300,000); in the data active = max response mostly above about 13%, no sharp cut-off; inactive = mostly below about 14%; also: read at 38.3 µM for the half of the compounds with a filed dose; 0% is about no effect
AMA1 RON2 block: disrupts binding of P. falciparum AMA1 to RON2 | Potency, µM (series often up to 58.2 µM), for inactives: at the highest dose activity change, negative = inhibition, most hits filed as inhibitors | AlphaScreen AMA1-biotinylated RON2 peptide binding | actives 0.2% (n = 360,000) | AID 720542; active = well fitted inhibition curve with a large enough effect; inconclusive = small, poorly fitted or top-dose-only effect; inactive = no such curve, though single readings can be large or run the other way;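 also: potency is read from the fitted curve at half-maximal effect; 0% = vehicle wells and -100% = peptide control; nearly all actives have a fitted effect of over 45% in size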
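AMA1 (3D7) with his tag at 25 nM final met compounds first, then biotinylated RON2 peptide at 25 nM; detection used donor plus acceptor beads, 10 µg/mL apiece, read by AlphaScreen after 30 min at room temperature.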
Shiga toxin inh: Shiga toxin inhibition. Vero cells, Shiga toxin protein synthesis inhibition reporter. inhibition, % at 38.7 µM. actives 9.2% (n = 290,000). AID 2315; in the data active = inhibition mostly above about 28%, no sharp cut-off; inactive = mostly below about 43%; also: 0% is about no effect
Lassa entry inh: Lassa virus entry inhibition; Lassa virus pseudotype entry inhibition, cell reporter; Potency, µM (highest dose often 37.9 µM), for the others: top-dose activity change, negative = inhibition, actives largely listed as inhibitors; actives 1.2% (n = 300,000); calls by dose curve; tested in HEK293 cells; also: potency is read from the fitted curve at half-maximal effect; % is scaled to controls: 0 for no effect and ±100 for the full control effect; nearly all actives have a fitted effect of over 50% in size
MARV entry inh: blocks Marburg virus binding to or entry into cells; Marburg virus pseudotyped entry inhibition, cell reporter; actives 1.8% (n = 300,000); Potency, µM (titrated, usually from 37.8 µM), inactives show at the highest dose activity change, negative = inhibition, hits mostly inhibitors; calls by dose curve; tested in HEK293 cells; also: potency is read from the fitted curve at half-maximal effect; % is scaled to controls: 0 for no effect and ±100 for the full control effect
Numbers without * were called inactive; i = inactive; ? = inconclusive; / = not tested or not shown; + = active, no number; [ ] = another dose, or the depositor's remark. This is one part of a sample in which hits are shown more often than they occur.

SMILES	Cycloheximide cs	AMA1 RON2 block	Shiga toxin inh	Lassa entry inh	MARV entry inh
O=C(Nc1cccc(C(=O)O)c1)/C(=C\c1ccc2c(c1)OCO2)NC(=O)c1ccccc1Cl	-9.6	-3.6%	-21.9	/	/
O=C(CN1CCCC1)Nc1ccc(Br)cc1	9.4	7.0%	34.0	/	/
Cc1cccc(C(=O)N2CCC(=O)N(C(COCc3cccc(Cl)c3)Cc3ccccc3)CC2)c1 (stereo not given)	-3.5	-1.0%	-12.0	8.2µM*	-7.9%
CS(=O)(=O)c1ccc(-c2csc(-c3cccnc3)n2)cc1	39.1*	1.0%	54.0	/	/
COc1ccc(-n2c(C)cc(C(=O)NC3CCCCC3)c2C)cc1	58.1*	-13.5%	94.3*	16.2%	-1.8%
Cc1ccc2nc(Cc3ccc(N)cc3)oc2c1	28.4*	-11.4%	61.6*	9.1%	?
COc1ccccc1N1CCN(CC(=O)c2ccc3ccn(C(C)=O)c3c2)CC1	-1.9	18.3%	-3.3	/	-3.1%
COc1ccc(-c2cn3cccc(C)c3n2)cc1Br	76.0*	-7.6%	150.3*	?	?
Cc1cccc(C(=O)Nc2nnc(S(=O)(=O)N3c4ccccc4CC3C)s2)c1 (stereo not given)	/	/	/	-3.4%[46.1 µM]	/
O=C(Oc1ccc2ccccc2c1)c1ccccc1	22.5*	60.2%	94.2	11.2%	27.8%
COc1ccc(Cl)cc1NC(=O)CN1c2ccccc2S(=O)(=O)c2ccccc21	/	/	/	-13.8%[46.1 µM]	/
Cc1cc(C)c2nc(NNC(=O)c3ccc(S(=O)(=O)N4CC(C)CC(C)C4)cc3)sc2c1 (stereo not given)	1.8	53.3%	11.0	?	14.6µM*
CCOc1ccc(C(CN2CCOCC2)C(C)=O)cc1OC (stereo not given)	/	-0.7%	/	/	/
Cc1ccc2nc(/C(C#N)=C/c3ccc(-c4cccc([N+](=O)[O-])c4)o3)[nH]c2c1	4.2	?	12.6	1.8%	5.5%
Cc1cccc(C)c1OCc1cc(C(=O)N2CCNC(=O)C2)no1	23.7*	-2.0%	16.2	/	/
Cc1ccc(NC(=O)C2CC(=O)N(c3ccc(OC(C)C)cc3)C2)cc1 (stereo not given)	/	/	/	-19.0%[46.1 µM]	/
O=C(/C=C/c1ccc(-c2ccccc2[N+](=O)[O-])o1)c1ccco1	37.2*	?	113.0*	-4.2%	-16.5%[46.1 µM]
CC(C)c1nc(C(=O)N2CCc3c([nH]c4ccccc34)C2c2ccccn2)cs1 (stereo not given)	9.1	-6.0%	-1.1	?	?
COc1cc(OC)c(NC(=O)CSC2=Nc3ccccc3N=C(c3ccc(F)cc3)C2)cc1Cl	/	/	/	20.3%[46.1 µM]	/
CCCc1nnc(NC(=O)c2cc3ccccc3o2)s1	13.0*	-6.1%	40.9	20.5%	?
CCCc1nnc(NC(=O)C2CCCO2)s1 (stereo not given)	25.2*	26.3%	52.5	11.1%	?
COC(=O)Nc1ccc2c(c1)OCO2	12.1	-6.6%	27.9	5.2%	-2.8%
Cc1occc1C(=O)Nc1cnn(CCCC(=O)O)c1	-3.3	16.8%	-15.4	17.7%[46.1 µM]	9.0%[46.1 µM]
Cc1cccc(NC(=S)/N=C(\N)Nc2nc(C)c3ccc(C)cc3n2)c1	-1.1	83.0%	-10.9	?	11.2µM*
CC(C)Cn1c(SC(C)C(=O)Nc2ccc3c(c2)OCCO3)nc2ccccc2c1=O (stereo not given)	0.6	-10.9%	3.6	11.6µM*	?
SMILES	Cycloheximide cs	AMA1 RON2 block	Shiga toxin inh	Lassa entry inh	MARV entry inh
COc1ccc(NC(=O)c2ccc(CN3CCN(c4ccccc4)CC3)cc2)cc1	4.0	-0.5%	2.6	?	?
O=C(O)Cc1ccc(C(=O)c2ccc(Cl)cc2)s1	8.2	-6.6%	-7.6	13.6%	10.7%
CSc1ccc(/C=C/C(=O)NC(=O)c2ccccc2O)cc1	9.6*	-16.0%	19.7	/	/
CSc1ncc(C(=O)Nc2ccccc2C)c(C)n1	-2.5	1.7%	7.5	10.4%[46.1 µM]	?
O=C(CSc1nnc(-c2cccs2)n1C1CC1)NCC1CCCO1 (stereo not given)	/	-8.4%	/	/	/
C[C@@H]1C=C[C@](Cc2ccccc2)(C(=O)NCC2CC2)N1C(=O)c1ccccc1	70.3*	5.0%	172.7*	?	16.7%
O=C(Nc1ccc2c(c1)oc1ccc(S(=O)(=O)N3CCCC3)cc12)C1CC1	-1.5	1.9%	3.1	11.6µM*	-25.0%
O=C(/C=C/c1ccc(OC(F)F)cc1)Nc1cccc(S(=O)(=O)NC2=NCCCCC2)c1	28.7*	2.1%	57.3*	10µM*	?
N/N=C(\Cc1cscn1)c1ccc(O)cc1O	36.3*	34.3%	80.2*	9.9%	14.7%
COc1ccc(CCNc2ncnc3onc(C)c23)c(OC)c1	/	/	/	-11.3%[46.1 µM]	/
COCCn1c(C)cc(C(=O)COC(=O)c2cccc(O)c2)c1C	-2.6	-4.1%	-6.7	/	/
O=C(Nc1c(Cl)cccc1Cl)c1cccc2c1C(=O)N(C1CCCCC1)C2	/	/	/	8.9%[46.1 µM]	-3.3%[46.1 µM]
COc1cc(SC)ccc1C(=O)Nc1nccs1	28.3*	-16.8%	+	?	?
Cc1ccc(/C=N/NC(=O)Cc2c(F)cccc2Cl)s1	54.4*	2.4%	78.6*	/	/
O=C(Nc1ccc2ccccc2n1)c1ccccc1Cl	39.2*	12.4%	55.8*	/	/
CCN1CCc2c(sc(NC(=O)c3ccc(S(=O)(=O)N4CCCCCC4)cc3)c2C(=O)NC)C1	-3.6	5.8%	13.2	8.8%	?
O=S(=O)(O)c1cccc2c(N=Nc3ccc(O)c4ncccc34)cccc12	0.7	-89.4%	-4.2	/	2.3%
O=C(NC(NC(=S)Nc1ccccc1Cl)C(Cl)(Cl)Cl)c1cccc(Cl)c1 (stereo not given)	2.4	1.3%	-11.6	?	?
O=C(CNc1cccc(F)c1)N1CCc2ccccc2C1	61.9*	9.9%	125.8*	/	/
Cc1cccc(CC(=O)NC2CC(=O)N(c3ccccc3)C2)c1 (stereo not given)	/	/	/	0.8%[46.1 µM]	/
CON1C(=O)C(=O)N(OC)C(C)(C)C1(C)C	-2.3	4.3%	-6.3	11.8%	?
Cc1nc(CC(=O)Nc2nccs2)cs1	-1.8	6.0%	-15.6	10.5%	?
CCOC(=O)C1CCN(C(c2ccccc2OC)c2c(O)cc(C)n(CCOC)c2=O)CC1 (stereo not given)	/	/	/	-7.5%[46.1 µM]	/
Cn1c(C(=O)NCc2ccc(F)cc2)cc2cc(S(=O)(=O)N3CCCCC3)ccc21	/	/	/	-1.7%[46.1 µM]	/
COc1ccc(/C=N/NC(=O)c2cccnc2)cc1O	18.9*	16.1%	/	-3.7%	?
COc1ccccc1CCNC(=O)C1CCC(=O)N(Cc2cccc(F)c2)C1 (stereo not given)	20.0*	12.2%	37.4*	/	/
O=C(/C=C/c1ccc[nH]1)c1ccc(F)cc1	31.9*	-13.5%	72.1*	/	/
C=CCc1ccc(OCc2ccc(C(=O)OC)o2)c(OC)c1	62.6*	8.2%	86.9*	?	?
COC(=O)c1cccc(Nc2c(-c3cc(Br)ccc3O)nc3nc[nH]n23)c1	/	/	/	-2.0%[46.1 µM]	/
COc1ccccc1C(=O)N/C(=C\c1ccccc1)C(=O)NC(C)C(=O)O (stereo not given)	-2.6	6.5%	-12.8	5.4%[46.1 µM]	-2.4%[46.1 µM]

From PubChem
